Consider 40 sequences from the OligoGym collection.
Also: reference of the scale not given here.

In the first assay the target is RPS6KA5. The assay is described as follows: pooled miR-30 sensor sort-seq; sequence = guide strand. The conditions noted are these: shRNA.
The sequence TTTTTCTCCATCAACAGTGAAA gave a sensor-assay potency score (higher = more potent) of -1.03.
Still for that read-out and setting: the same measure for TTTTTATGCACACACTTTCGAC: -1.13.
The sequence TAATTCATCTCGAATGACTGGC displayed a sensor-assay potency score (higher = more potent) of 0.637.
In the case of TACAGCTGAAACAAGCTTCCTC, the sensor-assay potency score (higher = more potent) was determined as 0.279.
On the same count and under the same terms, the figure for TCACTTTTTAATATTCTCCTAG is -0.3; for TTTGTTTGGATCTACTGTGAGA it is -1.04; for TTCATCTCGAATGACTGGCTTA it is 0.378.
TTCTTCATGATTTCCACCGCGC returned a sensor-assay potency score (higher = more potent) of 0.302.
In turn, TTGCTGATTATTTTGACTGCAA showed a sensor-assay potency score (higher = more potent) of 0.0107.
Same read-out and setting: the same measure for TACACGTCAAACTTCGGTCATG: -0.748; for TTTCTGTGAACTCTTCTGCAAA: -1.11.

The next assay deals with RRP12. The description is as above. The conditions noted are these: shRNA.
The sequence TTGTAAATCATTCTCACTGGGA had a sensor-assay potency score (higher = more potent) of 0.0361.
On the same count and under the same terms, the figure for TTCAACTTAGCTGAGACACCAG is -0.063.
Turning to TAGATCTTAGATTCCACTGTGC, the sensor-assay potency score (higher = more potent) worked out at 0.564.
The same measure, in the same setting: the same measure for TAACTTCACAGCATCGACTGTC: 0.541; for TTGTTGTCATCAGAGCAGCGAA: -1.32.
Same read-out and setting: the same measure for TCAACTTAGCTGAGACACCAGA: -0.378; for TCGACTGTCAGGTCACTCCTTC: -0.238; for TATGTAACTTCACAGCATCGAC: -0.864.
On the same count and under the same terms, the same measure for TTGCTCTCTAGGTAGGGCCGGA: -0.614; for TTGAGCTCTGCTGACAGGGTGC: -0.0342; for TTTCTGGTGCTTGAGCTTCTGG: -0.862.
For the sequence TGCAGCTTCATCTTCTTCCTGC, the sensor-assay potency score (higher = more potent) worked out at 0.0542.

The next assay addresses RSF1. Described as above. The settings on record: shRNA.
In turn, TTACCAAGGACCATGAACCTGG displayed a sensor-assay potency score (higher = more potent) of 0.217.
Same read-out and setting: the figure for TTGAGATCCATCACTGATCTTG is 0.36.
The same measure, in the same setting: the figure for TTTGAGATTGTCATCAAACTGA is 0.222; for TTACTTTAGAATTTGTATCTTT it is 0.216; for TTCTTTTGGTACTTCTCCGTTG it is -0.632.
Take TAAGGCAACATCCAAATCCTGC: the sensor-assay potency score (higher = more potent) is -1.12.
TATTTCTTTACCACGTCGCAAA: the sensor-assay potency score (higher = more potent) is -1.15.
Same read-out and setting: the figure for TTGATCTTCAGAAAAGTCTGGC is 0.121.
The same measure, in the same setting: the same measure for TTGATCATCTTGTTCTTCTATG: -0.223.
Same read-out and setting: the figure for TAGAATTTGTATCTTTCTCTGA is 0.105.
In the case of TTCTTTTCTTTCTTCATCCAAA, the sensor-assay potency score (higher = more potent) was -0.992.
On the same count and under the same terms, the same measure for TGTTCTTCTATGTACATTCTGA: 0.345.

The target in a further assay is RSPH9. The assay is described as above. The settings on record: shRNA.
For TTGATCTGGACCACTATTTCTT, the sensor-assay potency score (higher = more potent) is -0.0516.
Still for that read-out and setting: the same measure for TAGCCATAGTTCTTGGTGCGGG: -0.956; for TAGCTCAACAGGCTCCCTGAAA: -1.11; for TCAATGACAGACACCAAGCGGG: -0.168.
TTAACCAGCATAAGAGACGTGA yielded a sensor-assay potency score (higher = more potent) of 0.0215.
